# Test results taken from PubChem BioAssay (Tox21).
# A number with no mark means an inactive call. Inconclusive results are not listed. Entries that show only a call come without a potency. Activity calls are given as the source filed them. Unless noted, calls follow the shape of the dose curve; as a rule, active = well fitted curve in the direction sought with a large enough effect in the repeat runs; inconclusive = weak or mixed curves; inactive = no such curve, though single readings can be large; an effect the other way counts as inactive or inconclusive.
# Legend:
# [1] = qHTS assay for small molecules that induce genotoxicity in human embryonic kidney cells expressing luciferase-tagged ATAD5 (AID 651632); also: nearly all actives have a fitted effect of over 15% in size; also: potency is read from the fitted curve at half-maximal effect
# How it was run: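 Cells were seeded at 2,000 per well, dosed with compound, and incubated 16 hr at 37C in 5% CO2. Luciferase activity was then quantified after a 30 min room-temperature incubation with Amplite.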
# [2] = qHTS assay for small molecule agonists of the p53 signaling pathway - cell viability (AID 651633; calls by dose curve;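 also: p53RE-bla HCT reporter cells with a stable beta-lactamase p53 reporter; series mostly up to about 83 µM; nearly all actives have a fitted effect of over 30% in size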)
# How it was run: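 p53RE-bla cells were treated with compound for 16 hours at 37 C. Cytotoxicity was then measured as CellTiter-Glo luminescence after 30 min at room temperature.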
# [3] = qHTS assay for small molecules that induce genotoxicity in human embryonic kidney cells expressing luciferase-tagged ATAD5 - cell viability (AID 651634; calls by dose curve; also: nearly all actives have a fitted effect of over 25% in size)
# How it was run: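 Cells (HEK293T, luciferase-tagged ATAD5) are seeded at 2,000 per well, dosed with compound or DMSO vehicle, and incubated 15.5 hr at 37C and 5% CO2. CellTiter-Fluor is added for 30 min before fluorescence is measured.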
# [4] = qHTS assay for small molecule disruptors of the mitochondrial membrane potential - cell viability (AID 720634; calls by dose curve;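 also: human HepG2 liver cancer cells; series mostly up to about 83 µM; nearly all actives have a fitted effect of over 20% in size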)
# How it was run: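 Cytotoxicity was measured by ATP quantitation in HepG2 wells that had first been treated with compound for 1 hr and stained with m-MPI dye; CellTiter-Glo incubation was 30 min at room temperature.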
# [5] = qHTS assay for small molecule disruptors of the mitochondrial membrane potential (AID 720635); also: potency is read from the fitted curve at half-maximal effect
# How it was run: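 HepG2 cells exposed to compound 1 hr at 37C, then Mito-MPS dye 30 min. Ratio read of aggregate (540/590 nm) versus monomer (490/535 nm) fluorescence.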
# [6] = qHTS assay to test for compound auto fluorescence at 590 nm (red) in HepG2 cells (AID 720674)
# How it was run: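 Seeding: 2,000 HepG2 cells/well, MEM/10% FBS, overnight 37 C. Dosing: compound vs DMSO. Incubation: 1 hr, 37 C, 5% CO2. Read: fluorescence 540 ex/590 em, Rose Bengal sodium as red reference.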
# [7] = qHTS assay to test for compound auto fluorescence at 535 nm (green) in HepG2 cells (AID 720675)
# [8] = qHTS assay to test for compound auto fluorescence at 460 nm (blue) in HEK293 cells (AID 720678)
# How it was run: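 Measured: blue fluorescence (Ex 405/Em 460 nm) of compound-treated HEK293 cells, incubated overnight at 37C with 5% CO2 and scaled to triamterene equivalents.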
# [9] = qHTS assay to test for compound auto fluorescence at 590 nm (red) in HEK293 cells (AID 720679)
# How it was run: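 Using HEK293 cells at 2,000 per well, the screen added 23 nL of each compound after cell attachment and incubated overnight (37C, 5% CO2). The plate reader then captured red-label fluorescence, Ex/Em 540/590nm.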
# [10] = qHTS assay to test for compound auto fluorescence at 535 nm (green) in HEK293 cells (AID 720680)
# [11] = qHTS assay to test for compound auto fluorescence at 460 nm (blue) in HEK293 cell free culture (AID 720681)
# How it was run: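 Compounds were added to cell-free DMEM with 10% FBS and fluorescence read directly. The blue channel used 405 nm excitation and 460 nm emission, with triamterene as the reference fluorophore.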
# [12] = qHTS assay to test for compound auto fluorescence at 535 nm (green) in HEK293 cell free culture (AID 720682)
# How it was run: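 Using fluorescein as calibrant, autofluorescence was quantified at 485/535 nm in cell-free DMEM containing 10% FBS after pintool addition of compound or vehicle.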
# [13] = qHTS assay to test for compound auto fluorescence at 590 nm (red) in HEK293 cell free culture (AID 720683)
# How it was run: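 Cell-free wells of DMEM with 10% FBS received compound, and intrinsic fluorescence was read at excitation/emission 540/590 nm. Values expressed as equivalence to Rose Bengal sodium.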
# [14] = qHTS assay to test for compound auto fluorescence at 590 nm (red) in HepG2 cell free culture (AID 720684)
# How it was run: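 Auto fluorescence equivalency versus Rose Bengal sodium, red channel Ex/Em 540/590 nm; compounds in cell-free MEM/10% FBS; DMSO vehicle control.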
# [15] = qHTS assay to test for compound auto fluorescence at 460 nm (blue) in HepG2 cells (AID 720687)
# How it was run: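 HepG2 cells in MEM with 10% FBS, attached overnight at 37 C, were exposed to compound or DMSO for 1 hr at 37 C, 5% CO2. Blue fluorescence was read at 405/460 nm, with triamterene as reference fluorophore.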
# [16] = target: Glucocorticoid receptor (Homo sapiens) (UniProt P04150); experiment: qHTS assay to identify small molecule agonists of the glucocorticoid receptor (GR) signaling pathway (AID 720691; active = well fitted activation curve with a large enough effect in the signal ratio in the repeat runs, not every such curve was filed as active; the % refers to the signal ratio)
# How it was run: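 Steps: seed GR-bla HeLa cells, incubate 4 h at 37 C/5% CO2; pin-transfer DMSO-dissolved compounds; incubate 18 h at 37 C; add LiveBLAzer B/G FRET substrate; after 2 h at room temperature, measure fluorescence.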
# [17] = qHTS assay to test for compound auto fluorescence at 460 nm (blue) in HepG2 cell free culture (AID 720685)
# How it was run: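 Cell-free plates of MEM plus 10% FBS received 23 nL compound or DMSO vehicle; blue-channel (405/460 nm) intensity scored against triamterene as reference fluorophore.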
# [18] = qHTS assay to test for compound auto fluorescence at 535 nm (green) in HepG2 cell free culture (AID 720686)
# [19] = qHTS assay for small molecule agonists of the p53 signaling pathway (AID 651631; calls by dose curve; also: nearly all actives have a fitted effect of over 15% in size)
# How it was run: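 Stably transfected HCT-116 cells (beta-lactamase behind p53 response elements) get compounds after a 5 h settling period; 16 h later at 37 °C, FRET substrate is loaded and fluorescence read after 2 h.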
# [20] = target: Glucocorticoid receptor (Homo sapiens) (UniProt P04150); experiment: qHTS assay to identify small molecule antagonists of the glucocorticoid receptor (GR) signaling pathway (AID 720692; active = well fitted inhibition curve with a large enough effect in the signal ratio in the repeat runs, not every such curve was filed as active; the % refers to the signal ratio)
# How it was run: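 Antagonism was scored as loss of dexamethasone-driven (5 nM final) reporter signal in HeLa cells bearing a glucocorticoid response element–beta-lactamase construct, after 18 h compound exposure at 37 C and 2 h FRET substrate loading.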
# Glucocorticoid receptor (Homo sapiens), sequence (P04150 whole entry, looked up): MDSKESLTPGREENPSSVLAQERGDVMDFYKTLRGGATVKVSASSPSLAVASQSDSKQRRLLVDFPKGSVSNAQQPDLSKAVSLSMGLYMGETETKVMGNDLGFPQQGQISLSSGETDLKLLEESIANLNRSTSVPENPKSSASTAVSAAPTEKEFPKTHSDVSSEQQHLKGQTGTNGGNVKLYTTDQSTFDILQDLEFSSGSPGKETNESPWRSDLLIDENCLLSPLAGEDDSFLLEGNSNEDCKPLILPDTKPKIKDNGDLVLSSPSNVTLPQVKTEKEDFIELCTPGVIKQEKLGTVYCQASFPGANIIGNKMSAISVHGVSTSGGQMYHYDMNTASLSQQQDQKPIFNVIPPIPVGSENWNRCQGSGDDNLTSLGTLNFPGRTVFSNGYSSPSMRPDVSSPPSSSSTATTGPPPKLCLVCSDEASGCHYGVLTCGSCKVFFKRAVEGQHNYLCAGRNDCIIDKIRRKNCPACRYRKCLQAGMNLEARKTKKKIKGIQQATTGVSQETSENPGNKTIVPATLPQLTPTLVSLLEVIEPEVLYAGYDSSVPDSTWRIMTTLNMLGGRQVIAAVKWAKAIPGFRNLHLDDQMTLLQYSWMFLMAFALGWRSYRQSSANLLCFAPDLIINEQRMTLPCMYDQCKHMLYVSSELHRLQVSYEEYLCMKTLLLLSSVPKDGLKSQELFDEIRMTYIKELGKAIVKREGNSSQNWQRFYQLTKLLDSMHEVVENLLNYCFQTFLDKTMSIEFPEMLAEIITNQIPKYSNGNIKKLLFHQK
smiles,measurement,setting,value
CCN(CC)C(C)CN1c2ccccc2Sc2ccccc21 (configuration not stated),Potency,[1],inactive
same,Potency,[2],inactive
same,Potency,[3],inactive
same,Potency,[4],inactive
same,Potency,[5],inactive
same,"fluorescence, relative to Rose Bengal",[6],0.373% [at 18.6 µM]
same,"fluorescence, % of fluorescein control",[7],0.0339% [at 18.6 µM]
same,"fluorescence, % of triamterene",[8],-0.0331% [at 18.6 µM]
same,"fluorescence, % of fluorescent control",[9],-0.0946% [at 18.6 µM]
same,"fluorescence, % of fluorescein",[10],-0.0513% [at 18.6 µM]
same,"fluorescence, % of fluorescent control",[11],-0.0592% [at 18.6 µM]
same,activity change,[12],-0.135% [at 18.6 µM]
same,"fluorescence, % of fluorescent control",[13],-0.0816% [at 18.6 µM]
same,"fluorescence, % of Rose Bengal",[14],-0.332% [at 18.6 µM]
same,"fluorescence, % of fluorescent control",[15],-0.0255% [at 18.6 µM]
same,Potency,[16],inactive
CC(C)NCC(O)COc1ccc(CC(N)=O)cc1 (configuration not stated),Potency,[1],inactive
same,Potency,[2],inactive
same,Potency,[3],inactive
same,Potency,[4],inactive
same,outcome,[6],inactive
same,outcome,[7],inactive
same,Potency,[8],inactive
same,outcome,[9],inactive
same,outcome,[10],inactive
same,Potency,[11],inactive
same,outcome,[12],inactive
same,outcome,[13],inactive
same,outcome,[14],inactive
same,Potency,[17],inactive
same,outcome,[18],inactive
same,Potency,[15],inactive
CCCCCCCCCCCCC(=O)O,Potency,[19],inactive
same,Potency,[2],inactive
same,Potency,[3],inactive
same,Potency,[5],inactive
same,outcome,[6],inactive
same,outcome,[7],inactive
same,Potency,[8],inactive
same,outcome,[9],inactive
same,outcome,[10],inactive
same,Potency,[11],inactive
same,outcome,[12],inactive
same,outcome,[13],inactive
same,outcome,[14],inactive
same,Potency,[17],inactive
same,outcome,[18],inactive
same,Potency,[15],inactive
same,Potency,[16],inactive
O=C(O)c1cccc(N(Cc2cccnc2)c2ccc(OC(F)F)c(OC(F)F)c2)c1,Potency,[19],inactive
same,Potency,[1],inactive
same,Potency,[3],inactive
same,outcome,[6],inactive
same,Potency,[8],inactive
same,outcome,[9],inactive
same,outcome,[10],inactive
same,Potency,[11],inactive
same,outcome,[12],inactive
same,outcome,[13],inactive
same,outcome,[14],inactive
same,Potency,[17],inactive
same,outcome,[18],inactive
same,Potency,[15],inactive
O=C(NN1CCCC1)NS(=O)(=O)c1ccc(Cl)cc1,Potency,[1],inactive
same,Potency,[2],inactive
same,Potency,[3],inactive
same,Potency,[4],inactive
same,Potency,[5],inactive
same,outcome,[6],inactive
same,outcome,[7],inactive
same,outcome,[9],inactive
same,outcome,[10],inactive
same,Potency,[11],inactive
same,outcome,[12],inactive
same,outcome,[13],inactive
same,outcome,[14],inactive
same,Potency,[17],inactive
same,Potency,[15],inactive
same,Potency,[16],inactive
CC[C@@H]1C[C@H](N(Cc2cc(C(F)(F)F)cc(C(F)(F)F)c2)C(C)=O)c2cc(C(F)(F)F)ccc2N1C(=O)OC(C)C,Potency,[1],inactive
same,Potency,[2],inactive
same,Potency,[3],inactive
same,Potency,[4],inactive
same,Potency,[5],4.33 µM (active)
same,outcome,[6],inactive
same,outcome,[7],inactive
same,outcome,[9],inactive
same,outcome,[10],inactive
same,Potency,[11],inactive
same,outcome,[12],inactive
same,outcome,[13],inactive
same,outcome,[14],inactive
same,Potency,[17],inactive
same,outcome,[18],inactive
same,Potency,[15],inactive
same,Potency,[16],inactive
same,Potency,[20],inactive
O=c1[nH]cnc2ccccc12,Potency,[19],inactive
same,Potency,[2],inactive
same,Potency,[4],inactive
same,Potency,[5],inactive
same,outcome,[6],inactive
same,outcome,[7],inactive
same,Potency,[8],inactive
same,outcome,[9],inactive
same,outcome,[10],inactive
same,Potency,[11],inactive
same,outcome,[12],inactive
same,outcome,[13],inactive
same,outcome,[14],inactive
same,Potency,[17],inactive
same,outcome,[18],inactive
same,Potency,[15],inactive
same,Potency,[16],inactive
N#CCCNCCC#N,Potency,[1],inactive
same,Potency,[2],inactive
same,Potency,[3],inactive
same,Potency,[4],inactive
same,Potency,[5],inactive
same,outcome,[6],inactive
same,outcome,[7],inactive
same,Potency,[8],inactive
same,outcome,[9],inactive
same,outcome,[10],inactive
same,Potency,[11],inactive
same,outcome,[12],inactive
same,outcome,[13],inactive
same,outcome,[14],inactive
same,Potency,[17],inactive
same,outcome,[18],inactive
same,Potency,[15],inactive
CC(O)C1CCCCC1 (configuration not stated),Potency,[1],inactive
same,Potency,[2],inactive
same,Potency,[3],inactive
same,Potency,[4],inactive
same,Potency,[5],inactive
same,outcome,[6],inactive
same,outcome,[7],inactive
same,Potency,[8],inactive
same,outcome,[9],inactive
same,outcome,[10],inactive
same,Potency,[11],inactive
same,outcome,[12],inactive
same,outcome,[13],inactive
same,outcome,[14],inactive
same,outcome,[18],inactive
same,Potency,[15],inactive
same,Potency,[16],inactive
same,Potency,[20],inactive
CC(=O)/C=C/C1C(C)=CCCC1(C)C (configuration not stated),Potency,[1],inactive
same,Potency,[2],inactive
same,Potency,[3],inactive
same,Potency,[4],inactive
same,outcome,[6],inactive
same,outcome,[7],inactive
same,Potency,[8],inactive
same,outcome,[9],inactive
same,outcome,[10],inactive
same,Potency,[11],inactive
same,outcome,[12],inactive
same,outcome,[13],inactive
same,outcome,[14],inactive
same,Potency,[17],inactive
same,outcome,[18],inactive
same,Potency,[15],inactive
CCN(CC)CCOc1ccc2c(c1)C(=O)c1cc(OCCN(CC)CC)ccc1-2,Potency,[1],inactive
same,Potency,[2],inactive
same,Potency,[3],inactive
same,Potency,[4],inactive
same,Potency,[5],inactive
same,outcome,[6],inactive
same,outcome,[7],inactive
same,outcome,[9],inactive
same,outcome,[10],inactive
same,Potency,[11],inactive
same,outcome,[12],inactive
same,outcome,[13],inactive
same,outcome,[14],inactive
same,Potency,[17],inactive
same,outcome,[18],inactive
same,Potency,[15],inactive
same,Potency,[16],inactive
CC(C)CCCCCCOC(=O)c1ccc(C(=O)OCCCCCCC(C)C)c(C(=O)OCCCCCCC(C)C)c1,Potency,[1],inactive
same,Potency,[2],inactive
same,Potency,[3],inactive
same,Potency,[4],inactive
same,Potency,[5],inactive
same,outcome,[6],inactive
same,outcome,[7],inactive
same,Potency,[8],inactive
same,outcome,[9],inactive
same,outcome,[10],inactive
same,Potency,[11],inactive
same,outcome,[12],inactive
same,outcome,[13],inactive
same,outcome,[14],inactive
same,Potency,[15],inactive
CCCCOCCOCCOCCOCCO,Potency,[1],inactive
same,Potency,[2],inactive
same,Potency,[3],inactive
same,Potency,[4],inactive
same,Potency,[5],inactive
same,outcome,[6],inactive
same,outcome,[7],inactive
same,outcome,[9],inactive
same,outcome,[10],inactive
same,Potency,[11],inactive
same,outcome,[12],inactive
same,outcome,[13],inactive
same,outcome,[14],inactive
same,outcome,[18],inactive
same,Potency,[15],inactive
O=C(NS(=O)(=O)/C=C/c1cccs1)c1ccc(F)cc1Br,Potency,[1],1.37 µM (active)
same,Potency,[2],inactive
same,Potency,[3],inactive
same,Potency,[4],inactive
same,Potency,[5],61.1 µM (active)
same,outcome,[6],inactive
same,outcome,[7],inactive
same,outcome,[9],inactive
same,outcome,[10],inactive
same,Potency,[11],inactive
same,outcome,[12],inactive
same,outcome,[13],inactive
same,outcome,[14],inactive
same,Potency,[17],inactive
same,outcome,[18],inactive
same,Potency,[15],inactive
O=CNc1ccccc1,Potency,[1],inactive
same,Potency,[2],inactive
same,Potency,[3],inactive
same,Potency,[4],inactive
same,Potency,[5],inactive
same,outcome,[6],inactive
same,Potency,[8],inactive
same,outcome,[9],inactive
same,outcome,[10],inactive
same,Potency,[11],inactive
same,outcome,[13],inactive
same,outcome,[14],inactive
same,Potency,[15],inactive
same,Potency,[16],inactive
